Structures are written as SMILES. Among all 320,000 compounds or so, about 2,100 (0.66%) were called active. Inconclusive results (about 53%) are left out. The call rests on the fitted dose curve; in most records, active means well fitted inhibition curve with a large enough effect in the signal ratio, with a control signal flat (not every such curve was filed as active); inconclusive means small, poorly fitted or top-dose-only effect, or effect the other way, or a change in a side signal; inactive means flat fitted curve, though single readings scatter; the % refers to the signal ratio. The list comes from a sample in which actives are over-represented; it also holds similar structures and randomly drawn compounds.
Potency means the concentration at half of the fitted maximal effect.

The test is described as follows: qHTS Assay for Lipid Storage Modulators in Drosophila S3 Cells.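 On cell number change: cells counted by Cell Tracker Red CMTPX staining in the red channel.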 On lipid storage change, negative = inhibition: on the % scale 0 is the no-effect control and ±100 the full control effect. The conditions noted are these: BODIPY lipid droplet fluorescence, 18-24 h, cells fed with added oleic acid; cell number change: measured here: cell count max response; series mostly up to 46.1 µM; lipid storage change, negative = inhibition: at the top concentration. The procedure, abridged: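 Drosophila S3 cells loaded with oleic acid (400 uM, as added) and compounds at several concentrations; lipid droplets imaged by 488-nm laser-scanning cytometry, 500–530 nm intensity and object ratio to cell channel. Percent activity normalized to 20 uM Triacsin C.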
Consider `CC(C)(C)c1cc(C(=O)CCN2CCOCC2)cc(C(C)(C)C)c1O`, for which the Potency is 29.1 µM (active) and the cell number change is -17.7%. Consider `CCOc1ccc(Br)cc1S(=O)(=O)NCc1ccncc1`, for which the “lipid storage change, negative = inhibition” value is 15.6% (inactive) and the cell number change was 3.33%. For the molecule `C=C1CCC[C@]2(C)C[C@H]3OC(=O)C(CNC(C)CC)[C@H]3CC12` (stereo partly drawn), the “lipid storage change, negative = inhibition” value was -6.88% (inactive) and the cell number change is -16.4%. Turning to `Cc1cccc(NC(=O)CC2C(=O)NC3CCCCC3N2C(=O)c2ccccc2Cl)c1` (stereo not drawn), the “lipid storage change, negative = inhibition” value is -5.97% (inactive) and the cell number change is 7.35%. The corresponding values for `COc1ccc(NC(=O)C2CSC(C)(C)N2C=O)cc1` (stereo not drawn) are 0.386% (inactive) and 7.51%. Take `Cc1onc(-c2ccccc2)c1C(=O)N/N=C/c1ccc(Br)cc1`: the “lipid storage change, negative = inhibition” value is 24.8% (inactive) and the cell number change worked out at 8.96%. On to `Cc1c(Br)cc(C(=O)O)c(C)c1C`, for which the Potency was 25.9 µM (active) and the cell number change was -29.4%. Take `O=C(c1ccco1)N1CCN(S(=O)(=O)c2cccc([N+](=O)[O-])c2)CC1`: the “lipid storage change, negative = inhibition” value is 28.6% (inactive) and the cell number change came out at -1.91%. In the case of `COc1cc(/C=C2\CC/C(=C\c3ccc(OCCO)c(OC)c3)C2=O)ccc1OCCO`, the Potency is 16.4 µM (active) and the cell number change is 11.6%.

`CCS(=O)(=O)c1nc(S(=O)(=O)c2ccc(C)cc2)c(NCc2ccccn2)s1`: the “lipid storage change, negative = inhibition” value was -3.31% (inactive) and the cell number change is 2.5%.

Take `CC(C)CC(NC(=O)c1ccccc1)C(=O)OCC(=O)Nc1ccc(Br)cn1` (stereo not drawn): the outcome was inactive. With `O=C(NCc1cccnc1)C1CCCN(Cc2cnn(-c3ccccc3)c2-n2cccc2)C1` (stereo not drawn), the “lipid storage change, negative = inhibition” value was 0.331% (inactive) and the cell number change was -3.38%.

Take `Cc1ccc[n+](CC(=O)N2CCCc3ccccc32)c1`: the result was inactive and the cell number change was -16.8%. In the case of `COc1cc(NC2c3ccccc3C(=O)N2c2ccc(C)cn2)cc(OC)c1OC` (stereo not drawn), the “lipid storage change, negative = inhibition” value is 1.47% (inactive) and the cell number change was determined as 9.33%.

Regarding `O=C(CCN1C(=O)NC2(CCCC2)C1=O)Nc1cccc(S(=O)(=O)N2CCOCC2)c1`, the “lipid storage change, negative = inhibition” value was -1.8% (inactive) and the cell number change was determined as 2.63%.

Turning to `Cc1ccc(NC(=O)c2cc(S(=O)(=O)NCCC3=CCCCC3)ccc2F)cc1`, the “lipid storage change, negative = inhibition” value was -15.8% (inactive) and the cell number change was -3.48%.

As for `C=CCN(Cc1cn(C)nc1-c1cccc(Cl)c1)C1CCS(=O)(=O)C1` (stereo not drawn), the “lipid storage change, negative = inhibition” value is 7.59% (inactive) and the cell number change is -4.76%. Regarding `COc1ccc(OC)c(NC(=O)c2cc(-c3c(C)cc(C)cc3O)n[nH]2)c1`, the Potency is 0.206 µM (active) and the cell number change came out at 13.7%. On to `COc1ccc2nc(SCc3ccccc3C)nc(C)c2c1`, for which the “lipid storage change, negative = inhibition” value was -4.04% (inactive) and the cell number change was -12.5%. As for `COc1ccc([N+](=O)[O-])cc1NC(=O)c1cccs1`, the “lipid storage change, negative = inhibition” value was 10.1% (inactive). Consider `COC(=O)c1ccc(CN2CCC(CO)(Cc3cccc(OC)c3)CC2)cc1`, for which the “lipid storage change, negative = inhibition” value was 12.4% (inactive) and the cell number change turned out to be 1.63%. In the case of `O=C(NCCO)c1cc2c([nH]c3ccccc32)c(-c2ccccc2)n1`, the “lipid storage change, negative = inhibition” value was -0.328% (inactive) and the cell number change was -12.4%. Take `O=C(NCc1cccc(Cl)c1)c1cccc(C(F)(F)F)c1`: the “lipid storage change, negative = inhibition” value was 11.6% (inactive) and the cell number change is -1.35%. For the molecule `O=S(=O)(NCC(c1cccs1)N1CCc2ccccc2C1)c1ccccc1` (stereo not drawn), the cell number change was 2.02% and the lipid storage change, negative = inhibition was -15.3% [at 0.0737 µM] (inactive). With `O=C(Nc1ccc(S(=O)(=O)N2CCCC2)cc1)c1ccc(CN2CCOCC2)cc1`, the “lipid storage change, negative = inhibition” value was -12.9% (inactive) and the cell number change is 0.801%.

For `CCOC(=O)c1ccc(N2C(=O)c3n[nH]c(C)c3C2c2ccc(OC)cc2)cc1` (stereo not drawn), the “lipid storage change, negative = inhibition” value was 4.29% (inactive) and the cell number change is -20.7%.

Consider `Cc1ccccc1-n1ncc2c1CC(C)(C)CC2NC(=O)CCN1CCCCC1=O` (stereo not drawn), for which the “lipid storage change, negative = inhibition” value was -16.5% (inactive) and the cell number change was determined as -9.29%. The corresponding values for `COc1cccc(C2/C(=C(\O)c3c(C)nc4c(C)cccn34)C(=O)C(=O)N2CCCN(C)C)c1` (stereo not drawn) are 6.42% (inactive) and -2.27%.

Consider `S=C(Nc1ccccn1)NC1CCCCC1`, for which the “lipid storage change, negative = inhibition” value was 22.6% (inactive) and the cell number change was -4.33%.

Consider `COc1cccc(CNC(=O)C2CCN(S(=O)(=O)N3CCC4(CC3)OCCO4)CC2)c1`, for which the “lipid storage change, negative = inhibition” value is 22.2% (inactive) and the cell number change was 8.33%.

Consider `O=C(c1ccc(NS(=O)(=O)c2cccc([N+](=O)[O-])c2)cc1)N1CCN(C(=O)c2ccco2)CC1`, for which the Potency was 9.2 µM (active) and the cell number change was 1.34%. For the molecule `CCCN1CCC(=NNc2ccc(S(N)(=O)=O)cc2[N+](=O)[O-])CC1`, the “lipid storage change, negative = inhibition” value was -4.49% (inactive) and the cell number change is -0.104%. Take `CCC1CN(C(=O)N2CCC(C(=O)NCCc3ccccc3)CC2)c2ccccc2O1` (stereo not drawn): the result was inactive and the cell number change is -2.95%. For the molecule `O=C(CSc1ccc(Cl)cc1)Nn1cnnc1`, the Potency was 16.4 µM (active) and the cell number change amounted to 7.58%. As for `COc1ccc(CCNC(=O)CN(Cc2ccc(Cl)cc2)S(C)(=O)=O)cc1`, the “lipid storage change, negative = inhibition” value is -18.7% (inactive) and the cell number change was found to be -16.1%. In the case of `CC1=C(C(N)=O)C(c2cccs2)n2ncnc2N1` (stereo not drawn), the “lipid storage change, negative = inhibition” value was -8.85% (inactive) and the cell number change was -0.857%. For `N#C/C(=C\c1cccnc1)C(=O)Nc1ccccc1`, in that order: 16% (inactive) and -2.7%. In the case of `CCOC(=O)Cc1cc(=O)n2[nH]c(C)c(-c3ccc(Cl)cc3)c2n1`, the molecule was called inactive and the cell number change came to -27.5%. For the molecule `COc1cc(NC(=O)c2cc3ccccc3o2)ccc1NC(=O)c1ccco1`, the Potency is 0.58 µM (active) and the cell number change was 2.99%. Regarding `CC(=O)NCCC(=O)Nc1nc(-c2cccs2)c(-c2cccs2)s1`, the “lipid storage change, negative = inhibition” value is 11.3% (inactive) and the cell number change was 13.4%. With `Cc1cc(=O)[nH]c(SCC2(O)C3CC4CC(C3)CC2C4)n1` (stereo not drawn), the Potency was 29.1 µM (active) and the cell number change came to -7.4%. In the case of `COc1nc(NCCN2CCOCC2)nc(Nc2ccccc2)n1`, the call was inactive and the cell number change is -13.7%. With `O=C(c1ccc2c(c1)OCO2)C1CCCN(Cc2cc(F)ccc2-n2cccn2)C1` (stereo not drawn), the “lipid storage change, negative = inhibition” value is 17% (inactive) and the cell number change was 10%. For the molecule `Cc1cccc(NC(=O)c2ccc3c(=O)n(CC4CCCO4)c(=S)[nH]c3c2)c1` (stereo not drawn), the Potency is 2.91 µM (active) and the cell number change was 0.855%. For the molecule `CCOc1ccc(OCC)c(S(=O)(=O)NCc2ccccn2)c1`, the molecule was called inactive and the cell number change was -15.9%.
